Reference: PubChem BioAssay AID602364 (National Center for Advancing Translational Sciences (NCATS), 2012)
Records with an inconclusive call do not appear. Values without a mark were called inactive. Calls of active or inactive are those of the source. The call rests on the fitted dose curve; in most records, active means well fitted inhibition curve with a large enough effect; inconclusive means small, poorly fitted or top-dose-only effect; inactive means flat fitted curve, though single readings scatter.

What follows are compounds tested against Luciferin 4-monooxygenase (Photinus pyralis) (UniProt P08659) (assay: FLuc inhibitory activity for the follow-up compounds in a biochemical assay with 1mM ATP). Conditions: purified P. pyralis luciferase, luminescence; series mostly up to 57.5 µM; activity change, negative = inhibition: at the top concentration.
Description: NCGC Assay Overview: Firefly (Photinus pyralis) luciferase is one of the most commonly used transcriptional reporters. It is considered one of the more dynamically responsive reporters - that is, responsive to changes in reporter transcription - as it requires no post-translational modifications and is enzymatically active directly after protein synthesis (Wood, 1998). With no endogenous expression in mammalian cells and without the requirement of external excitation, it offers very little background signal, thus generally providing excellent signal to background for most assays. Previous profiling work to determine the prevalence of compounds that affect FLuc enzymatic activity (PubChem AID 411) identified that ~3% of the MLSMR library (then at ~72K) inhibited FLuc. […] Of the compounds identified in this profile that inhibited FLuc, 151 compounds were selected for further analysis, in an effort to better understand their mode of inhibiting FLuc. The assay described here was to determine the activity of the compounds in a FLuc assay that contained a KM concentration of D-luciferin and a high concentration (1mM) of ATP.
NCGC Assay Protocol Summary: Reagents: 50mM Tris acetate, pH 7.5; 10mM Mg acetate; 10uM D-luciferin (Sigma #L9504); 1mM ATP; 0.01% Tween-20; 0.05% BSA; 10nM P. pyralis luciferase (Sigma #L9506) Control compounds used were two known firefly luciferase inhibitors (3-(5-(3-chlorophenyl)-1,2,4-oxadiazol-3-yl)benzoic acid and 5-(2-fluorophenyl)-3-phenyl-1,2,4-oxadiazole), and DMSO. Three microliters containing firefly luciferase substrates in buffer (final concentrations: 50mM Tris acetate, pH 7.5, 10mM Mg acetate, 0.01% Tween-20, 0.05% BSA, 10uM D-luciferin, 1mM ATP) are dispensed into each well of a Greiner white, solid-bottom 1536-well format plate using a flying reagent dispenser (FRD). These assay plates were then treated with 23nL of compound or DMSO using a Kalypsys pin tool, which allows for delivery of a 12-point intraplate titration of each compound to the assay plate (quantitative HTS), with a final compound concentrations ranging from approximately ~60uM to 0.3nM. One microliter of firefly luciferase in […] Tris-acetate buffer was then delivered by FRD to each well for a final enzyme concentration of 10nM. Luciferase activity was then measured using a ViewLux CCD imager (PerkinElmer), with an average exposure time of 2-30 seconds (2X binning, medium/high gain).

Luciferin 4-monooxygenase (Photinus pyralis), sequence (P08659 whole entry, looked up): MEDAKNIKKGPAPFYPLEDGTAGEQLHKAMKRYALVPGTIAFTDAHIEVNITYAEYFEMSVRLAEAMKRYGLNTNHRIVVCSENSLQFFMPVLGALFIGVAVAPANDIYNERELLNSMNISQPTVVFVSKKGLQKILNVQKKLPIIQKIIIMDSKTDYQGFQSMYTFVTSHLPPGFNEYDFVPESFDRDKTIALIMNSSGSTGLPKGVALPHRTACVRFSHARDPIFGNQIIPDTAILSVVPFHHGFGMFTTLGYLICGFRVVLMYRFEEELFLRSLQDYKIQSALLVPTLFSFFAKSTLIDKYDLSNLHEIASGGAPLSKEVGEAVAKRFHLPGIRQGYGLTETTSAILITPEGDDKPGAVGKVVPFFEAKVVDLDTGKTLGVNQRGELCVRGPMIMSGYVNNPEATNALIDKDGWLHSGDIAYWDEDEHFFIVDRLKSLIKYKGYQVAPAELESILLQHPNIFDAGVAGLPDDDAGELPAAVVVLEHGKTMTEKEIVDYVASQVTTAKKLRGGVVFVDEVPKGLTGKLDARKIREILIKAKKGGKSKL

Compound	activity change, negative = inhibition [%]	Potency
O=C(O)c1ccc(NC(=O)c2cc(S(=O)(=O)N3CCCCC3)c(Cl)cc2Cl)cc1	4.47	
O=C(Nc1ccccc1C(=O)O)c1cccc(NC(=O)c2ccco2)c1		18.3 µM (active)
COc1ccc2nc(NC(=O)CCc3nc(-c4ccccc4F)no3)sc2c1	-4.54	
COc1ccc(C(=O)Nc2ccccc2C(=O)Nc2ccc(C(=O)O)cc2)cc1		18.3 µM (active)
Nc1ccc2nc(-c3ccccc3)sc2c1		0.0366 µM (active)
CC(C)Oc1ccc(C(=O)Nc2ccc(-c3nc4ccccc4s3)cc2)cc1	-9.43	
COc1ccc2nc(NC(=O)c3ccco3)sc2c1		0.183 µM (active)
COc1ccc(C(=O)Nc2ccccc2-c2nc3ccccc3s2)c(OC)c1	4.69	
COc1ccc(C(=O)Nc2cccc(C(=O)O)c2)cc1S(=O)(=O)N1CCCC1		14.6 µM (active)
COc1ccccc1C(=O)Nc1ccc(C(=O)Nc2ccccc2C(=O)O)cc1	-4.84	
CCCOc1cccc(C(=O)Nc2ccc(-c3nc4ccccc4s3)c(Cl)c2)c1	2.04	
O=S(=O)(c1ccc(-c2nc3ccccc3s2)cc1)N1CCCC1		0.919 µM (active)
COc1cccc(OC)c1C(=O)Nc1cccc(C(=O)Nc2cccc(C(=O)O)c2)c1		4.61 µM (active)
Cc1ccc(C(=O)Nc2ccc(C(=O)O)cc2)cc1S(=O)(=O)NCc1ccccc1	8.97	
COc1ccc2nc(NC(=O)c3cccs3)sc2c1		7.3 µM (active)
O=C(Cc1ccccc1)Nc1ccc(C(=O)Nc2ccccc2C(=O)O)cc1		20.6 µM (active)
CN(C)S(=O)(=O)c1ccc(C(=O)Nc2ccccc2C(=O)O)cc1		32.6 µM (active)
O=C(O)c1cccc(NC(=O)c2cccc(S(=O)(=O)N3CCCCC3)c2)c1		2.31 µM (active)
Nc1ccc(-c2nc3cc(N)ccc3s2)cc1		0.259 µM (active)
COc1ccc2nc(NC(=O)c3cnccn3)sc2c1		0.517 µM (active)

Compound	activity change, negative = inhibition [%]	Potency
CN(C)c1cccc(C(=O)Nc2ccc(-c3nc4ccccc4s3)cc2)c1		0.819 µM (active)
Cc1ccc(C(=O)Nc2cccc(C(=O)O)c2)cc1S(=O)(=O)N1CCCCC1		0.291 µM (active)
Cc1ccc(C(=O)Nc2cccc(C(=O)O)c2)cc1S(=O)(=O)N1CCOCC1		3.26 µM (active)
Nc1ccc(-c2nc3ccc(N)cc3s2)cc1		0.103 µM (active)
O=C(Nc1ccccc1C(=O)O)c1cccc(S(=O)(=O)Nc2ccc(Br)cc2)c1	-5.72	
Nc1ccc(C(=O)Nc2ccccc2C(=O)O)cc1		14.6 µM (active)
Cc1ccc(C(=O)Nc2cccc(C(=O)O)c2)cc1S(=O)(=O)N1CCCC1		0.461 µM (active)
Cc1ccc2sc(-c3ccc(N)cc3)nc2c1		0.0366 µM (active)
O=C(Nc1ccccc1-c1nc2ccccc2s1)c1ccc(Br)o1	-1.11	
C/C(=N\NC(=O)c1ccccc1NC(=O)c1ccc(Cl)cc1)c1ccncc1		0.146 µM (active)
Nc1cccc(-c2nc3ccc(N)cc3s2)c1		0.116 µM (active)
Cc1c(NC(=O)c2cc(-n3cnnc3)ccc2Cl)cccc1-c1nc2ccccc2s1		2.91 µM (active)
COc1ccc(-c2cccc(C(=O)Nc3cccc(C(=O)O)c3)c2)cc1		5.8 µM (active)
COc1ccc(C(=O)Nc2nc3ccc(OC)cc3s2)cc1		5.8 µM (active)
Cc1ccc(S(=O)(=O)N2CCOCC2)cc1C(=O)Nc1ccccc1C(=O)O	-3.63	
CCOc1ccc(C(=O)Nc2cccc(C(=O)O)c2)cc1Cl		0.58 µM (active)
O=C(O)c1cccc(NC(=O)c2ccc(S(=O)(=O)c3ccccc3)cc2)c1		11.6 µM (active)
COc1ccc2nc(NC(=O)C3CCN(S(=O)(=O)c4cccnc4)CC3)sc2c1	1.18	
Nc1ccc2nc(-c3ccc(O)cc3)sc2c1		0.183 µM (active)
NC(=O)Cc1ccc2sc(-c3ccccc3)nc2c1		1.16 µM (active)
